Data published in PubChem BioAssay AID1159580 (chemical genetic matrix, 2015).
In all, about 5,500 compounds went through this assay and about 2,000 (36%) were called active. Another 18% or so got no clear call; they are omitted. Rule as the data show it: active = normalized growth mostly below about 0.91 (no sharp cut-off); inconclusive = no clear call, values can overlap the other calls; inactive = mostly above about 0.92. Some of the results follow.

Experiment: chemical genetic growth profiling, strain panel (AID 1159580);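 also: tested at 20 µM; growth read once vehicle control cultures reached saturation at 30 °C; 1 = growth at the plate median or of vehicle wells; lower values mean less growth of the strain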
Conditions: growth OD

Measured: normalized growth

COC1=CC(=O)OC(CCc2ccc(OC)c(OC)c2)C1 (stereo unspecified)
inactive: S. cerevisiae deletion strains, locus YAL013W, strain DEP1, active compounds read low 0.988 | S. cerevisiae deletion strains, locus YBR021W, strain FUR4, active compounds read low 0.991 | S. cerevisiae deletion strains, locus YBR229C, strain ROT2, active compounds read low 1.01 | S. cerevisiae deletion strains, locus YCL029C, strain bik1, active compounds read low 1.03 | S. cerevisiae deletion strains, locus YDL035C, strain GPR1, active compounds read low 1.01 | S. cerevisiae deletion strains, locus YDL074C, strain BRE1, active compounds read low 1.02 | S. cerevisiae deletion strains, locus YDL101C, strain DUN1, active compounds read low 1.01 | S. cerevisiae deletion strains, locus YDL134C, strain PPH21, active compounds read low 1 | S. cerevisiae deletion strains, locus YDL185W, strain tfp1, active compounds read low 1.02 | S. cerevisiae deletion strains, locus YDL192W, strain arf1, active compounds read low 1.02 | S. cerevisiae deletion strains, locus YDR101C, strain arx1, active compounds read low 1.01 | S. cerevisiae deletion strains, locus YDR150W, strain NUM1, active compounds read low 1.01 | S. cerevisiae deletion strains, locus YDR162C, strain NBP2, active compounds read low 1.01 | S. cerevisiae deletion strains, locus YDR318W, strain mcm21, active compounds read low 1.01 | S. cerevisiae deletion strains, locus YDR388W, active compounds read low 1.01 | S. cerevisiae deletion strains, locus YDR502C, strain sam2, active compounds read low 1.01 | S. cerevisiae deletion strains, locus YEL061C, strain CIN8, active compounds read low 1.01 | S. cerevisiae deletion strains, locus YER110C, active compounds read low 1.02 | S. cerevisiae deletion strains, locus YER155C, strain BEM2, active compounds read low 1.01 | S. cerevisiae deletion strains, locus YER167W, strain BCK2, active compounds read low 1.02 | S. cerevisiae deletion strains, locus YGL078C, strain dbp3, active compounds read low 1.02 | S. cerevisiae deletion strains, locus YGL086W, strain mad1, active compounds read low 1.02 | S. cerevisiae deletion strains, locus YGL248W, strain PDE1, active compounds read low 1.01 | S. cerevisiae deletion strains, locus YGR078C, strain PAC10, active compounds read low 1.01 | S. cerevisiae deletion strains, locus YGR135W, strain pre9, active compounds read low 1.01 | S. cerevisiae deletion strains, locus YGR229C, strain SMI1, active compounds read low 1 | S. cerevisiae deletion strains, locus YGR252W, strain gcn5, active compounds read low 1 | S. cerevisiae deletion strains, locus YHR030C, strain SLT2, active compounds read low 1.01 | S. cerevisiae deletion strains, locus YHR079C, strain IRE1 (second series), active compounds read low 1.01 | S. cerevisiae deletion strains, locus YHR094C, strain hxt1, active compounds read low 1.01 | S. cerevisiae deletion strains, locus YHR129C, strain ARP1, active compounds read low 1.01 | S. cerevisiae deletion strains, locus YHR200W, strain rpn10, active compounds read low 1.01 | S. cerevisiae deletion strains, locus YIL066C, strain RNR3, active compounds read low 1 | S. cerevisiae deletion strains, locus YIL073C, strain SPO22, active compounds read low 1.07 | S. cerevisiae deletion strains, locus YIL125W, strain kgd1, active compounds read low 1.02 | S. cerevisiae deletion strains, locus YIR030C, strain dcg1, active compounds read low 1.01 | S. cerevisiae deletion strains, locus YJL095W, strain BCK1, active compounds read low 1.02 | S. cerevisiae deletion strains, locus YJL134W, strain LCB3, active compounds read low 1 | S. cerevisiae deletion strains, locus YJL168C, strain set2, active compounds read low 1 | S. cerevisiae deletion strains, locus YJL187C, strain SWE1 (second series), active compounds read low 1.01 | S. cerevisiae deletion strains, locus YJR043C, strain POL32, active compounds read low 1.02 | S. cerevisiae deletion strains, locus YJR075W, strain HOC1, active compounds read low 1.02 | S. cerevisiae deletion strains, locus YKL009W, strain mrt4, active compounds read low 1.03 | S. cerevisiae deletion strains, locus YKL068W, active compounds read low 1.01 | S. cerevisiae deletion strains, locus YKL085W, strain MDH1 (second series), active compounds read low 1.01 | S. cerevisiae deletion strains, locus YKL085W, strain MDH1, active compounds read low 1.01 | S. cerevisiae deletion strains, locus YKL190W, strain CNB1, active compounds read low 1.01 | S. cerevisiae deletion strains, locus YKR001C, strain vps1, active compounds read low 1.04 | S. cerevisiae deletion strains, locus YLR039C, strain RIC1, active compounds read low 1.07 | S. cerevisiae deletion strains, locus YLR058C, strain SHM2, active compounds read low 1.01 | S. cerevisiae deletion strains, locus YLR102C, strain apc9, active compounds read low 1.01 | S. cerevisiae deletion strains, locus YLR262C, strain YPT6, active compounds read low 1.07 | S. cerevisiae deletion strains, locus YLR268W, strain sec22, active compounds read low 1.01 | S. cerevisiae deletion strains, locus YLR330W, strain CHS5, active compounds read low 1.01 | S. cerevisiae deletion strains, locus YLR342W, strain FKS1 (second series), active compounds read low 1.01 | S. cerevisiae deletion strains, locus YLR371W, strain rom2, active compounds read low 1.01 | S. cerevisiae deletion strains, locus YLR418C, strain cdc73, active compounds read low 1.01 | S. cerevisiae deletion strains, locus YML016C, strain PPZ1, active compounds read low 1.01 | S. cerevisiae deletion strains, locus YML032C, strain rad52, active compounds read low 1.04 | S. cerevisiae deletion strains, locus YML124C, strain tub3, active compounds read low 1.02 | S. cerevisiae deletion strains, locus YMR078C, strain ctf18, active compounds read low 1.02 | S. cerevisiae deletion strains, locus YMR223W, strain ubp8, active compounds read low 1.02 | S. cerevisiae deletion strains, locus YMR263W, strain SAP30, active compounds read low 1.01 | S. cerevisiae deletion strains, locus YMR307W, strain GAS1, active compounds read low 1.03 | S. cerevisiae deletion strains, locus YNL067W, strain RPL9B, active compounds read low 1.01 | S. cerevisiae deletion strains, locus YNL128W, strain TEP1, active compounds read low 1.01 | S. cerevisiae deletion strains, locus YNL153C, strain GIM3, active compounds read low 1.01 | S. cerevisiae deletion strains, locus YNL233W, strain BNI4, active compounds read low 1 | S. cerevisiae deletion strains, locus YNL250W, strain rad50, active compounds read low 1.01 | S. cerevisiae deletion strains, locus YNL271C, strain bni1, active compounds read low 1.01 | S. cerevisiae deletion strains, locus YNL298W, strain CLA4, active compounds read low 1.02 | S. cerevisiae deletion strains, locus YNL307C, strain MCK1, active compounds read low 1.01 | S. cerevisiae deletion strains, locus YNL322C, strain KRE1, active compounds read low 1.01 | S. cerevisiae deletion strains, locus YNR052C, strain pop2, active compounds read low 1.02 | S. cerevisiae deletion strains, locus YOL006C, strain TOP1, active compounds read low 1.09 | S. cerevisiae deletion strains, locus YOL012C, strain htz1 1.25 | S. cerevisiae deletion strains, locus YOL147C, strain pex11, active compounds read low 1.01 | S. cerevisiae deletion strains, locus YOR061W, strain CKA2, active compounds read low 1.01 | S. cerevisiae deletion strains, locus YOR069W, strain VPS5, active compounds read low 1 | S. cerevisiae deletion strains, locus YOR136W, strain idh2, active compounds read low 1.02 | S. cerevisiae deletion strains, locus YOR144C, strain elg1, active compounds read low 1.02 | S. cerevisiae deletion strains, locus YOR184W, strain ser1, active compounds read low 1.03 | S. cerevisiae deletion strains, locus YOR316C, strain cot1, active compounds read low 1.02 | S. cerevisiae deletion strains, locus YPL055C, strain LGE1, active compounds read low 1.02 | S. cerevisiae deletion strains, locus YPL241C, strain CIN2, active compounds read low 1 | S. cerevisiae deletion strains, locus YPR119W, strain clb2, active compounds read low 1.01 | S. cerevisiae deletion strains, locus YPR141C, strain kar3, active compounds read low 1.03 | S. cerevisiae deletion strains, locus YPR163C, strain tif3, active compounds read low 1.02 | S. cerevisiae deletion strains, locus YPR167C, strain met16, active compounds read low 1.02 | S. cerevisiae deletion strains, strain wtn01, active compounds read low 1.01 | S. cerevisiae strains, strain wild type, active compounds read low 0.999
